Most compounds without a hit are left out; they make up all but 6% or so of the library.
D3 ag: D3 dopamine receptor (human) agonism | P35462 | AID 652048 | D3R DiscoveRx beta-arrestin cells, luminescence, 90 min | max activation, % | hit rate 0.58% among 410,000; in the data active = max activation above about 30%
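Agonist-mode cell screen: cells plated at 1500/well and incubated overnight at 37 °C, then exposed to library compounds for 90 min at 37 °C. Detection reagent was added for 30–60 min at room temperature, and luminescence was read.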
D3 antag: D3 dopamine receptor (human) antagonism; P35462; D3R cells, DiscoveRx beta-arrestin luminescence, antagonist mode; stronger effect = lower value; max response, negative = inhibition, %; hit rate 2.5% among 360,000; AID 652054; in the data active = max response below about -50%; inconclusive = no clear call, values can overlap the other calls
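Cells plated overnight at 1500 cells/well, then exposed to library compounds with dopamine controls for 90 minutes at 37 degrees C. DiscoveRx reagent added for 30–60 minutes at room temperature; luminescence read, quantitative HTS format.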
D1 antag: blocks dopamine activation of the human D1 receptor; hit rate 3.2% among 360,000; P21728; HEK293 TREx D1 cells, calcium flux, dopamine EC80; stronger effect = lower value; activity change, negative = inhibition, % at 10 µM; in the data active = activity change below about -30%
Target sequence (P21728 whole entry, looked up): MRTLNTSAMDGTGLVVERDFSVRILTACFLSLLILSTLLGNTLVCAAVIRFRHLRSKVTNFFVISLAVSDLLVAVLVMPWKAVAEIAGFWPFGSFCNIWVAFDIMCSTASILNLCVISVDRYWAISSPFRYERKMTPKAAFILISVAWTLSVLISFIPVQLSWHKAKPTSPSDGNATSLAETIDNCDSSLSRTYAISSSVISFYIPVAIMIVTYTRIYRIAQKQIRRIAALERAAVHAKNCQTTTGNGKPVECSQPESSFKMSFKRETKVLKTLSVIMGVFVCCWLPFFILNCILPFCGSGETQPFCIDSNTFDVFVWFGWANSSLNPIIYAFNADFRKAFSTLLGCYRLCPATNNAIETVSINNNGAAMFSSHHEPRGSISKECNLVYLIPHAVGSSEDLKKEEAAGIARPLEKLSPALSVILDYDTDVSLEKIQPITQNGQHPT
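Tetracycline-induced HEK293 T-REx cells with force-coupled D1 receptor were loaded with a no-wash calcium dye. Compound was added after a 10 s baseline and read kinetically for 180 s; EC80 dopamine was then added and calcium flux followed another 180 s.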
D1 agonist: agonists of human D1 dopamine receptor. hit rate 1% among 360,000. activation, % at 2 µM. P21728. AID 504660. HEK293 T-REx D1 cells, calcium flux, agonist mode; in the data active = activation above about 30%
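Agonism was scored from calcium flux recorded over 180 s (1 read/s) after pintool compound addition, following a 10-cycle baseline. Cells were inducible force-coupled HEK293 TREx D1, plated overnight at 30 C and loaded with no-wash calcium dye.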
D1 potentiator: human D1 dopamine receptor positive modulation. HEK293 TREx D1 cells, calcium flux, dopamine EC20 potentiation. P21728. hit rate 0.036% among 360,000. potentiation, % at 10 µM; in the data active = potentiation above about 30%
Of the large screens only hits and unclear results are named; the others gave an inactive call; ! = not active in a repeat.

CCCc1cc(=O)[nH]c(SCc2nc3ccccc3s2)n1	D3 ag 42.9
CCC(C)(C)C1CCC(=NNC(=S)Nc2cccnc2)CC1 (stereo not drawn)	D3 antag -64
Cc1ccccc1OCC(=O)Nc1ccncc1	none
CCC(CC)C1C(C#N)=C(N)SC(N)=C1C#N	D3 antag -60
COc1cc(/C=C/CN2CCN(Cc3ccc(C)o3)C(CCO)C2)ccc1O (stereo not drawn)	D3 antag -61
CC(C)c1ccccc1OCC(O)CN1CCN(S(=O)(=O)c2ccc([N+](=O)[O-])cc2)CC1 (stereo not drawn)	D3 antag -55
CC(=O)Nc1ccc(S(=O)(=O)Nc2ccc3c(c2)CCC3)cc1	D1 antag -56, D1 agonist 52
CC(=O)c1ccc(S(=O)(=O)N2CCN(CCOc3ccccc3)CC2)cc1	D3 antag -59 (no result: D1 antag, D1 agonist, D1 potentiator)
COc1ccc(-n2nnnc2C2CCN(S(=O)(=O)c3ccc(C)cc3)CC2)cc1	none (no result: D3 antag)
Cc1ccccc1Nc1c(-c2c[nH]c3ccccc23)nc2cccc(C)n12	D1 agonist 33 (no result: D3 antag)
O=C(O)C1C2C=CC(C2)C1C(=O)NC1CCS(=O)(=O)C1 (stereo not drawn)	D3 antag -102
COc1cc(S(=O)(=O)NCCc2c(C)[nH]c3ccccc23)c(C)cc1C	none (no result: D3 antag)
CC(=NNC(=S)N1CCN(C2CCCCCC2)CC1)c1ccccn1	D3 antag inconclusive (no result: D1 antag, D1 agonist, D1 potentiator)
Cc1ccccc1S(=O)(=O)N1[C@@H](c2ccc(Br)cc2)C(C(=O)O)=CC[C@H]1c1ccc(Cl)cc1	none (no result: D1 antag, D1 agonist, D1 potentiator)
CC(C)(C)OC(=O)N1CCC(c2c(C(=O)NCCN3CCOCC3)cnn2-c2ccc(F)cc2)CC1	none (no result: D3 antag)
CC1=C(C(=O)Nc2ccccc2)C(c2cccs2)n2nc(SCc3ccccc3)nc2N1 (stereo not drawn)	none (no result: D3 antag)
CCS(=O)(=O)c1ncc(Cl)c(C(=O)N2CCN(c3ccc(OC)cc3)CC2)n1	none (no result: D3 antag)
O=S(=O)(/C=C/C=C/S(=O)(=O)c1ccccc1)c1ccccc1	D3 antag -100.5 (no result: D1 antag, D1 agonist, D1 potentiator)
Cc1csc2nc(CCNS(=O)(=O)c3ccc(F)cc3)cn12	none (no result: D3 antag)
Cn1cc(-c2cc3n(n2)CCC(=O)N3CC(=O)NCc2ccc(Cl)cc2)c2ccccc21	none (no result: D3 antag)
COc1cc(/C=C2\CCCc3c2nc2ccccc2c3C(=O)O)cc(OC)c1O	none
CC(C)N1CCN(Cc2ccncc2)CC1CCO (stereo not drawn)	none
Nc1c(-c2ccccc2)cc[nH]c1=O	none (no result: D3 ag, D3 antag)
CCN(CC)C(=O)NC1CC2CCCC(C1)N2Cc1ccccc1 (stereo not drawn)	D3 antag -65
Cc1cccc(N(C)C(=O)Cn2cnc3nc4c(cc3c2=O)CCCC4)c1	none (no result: D3 antag)
O=C(CCN1C(=O)c2cccc3cccc(c23)C1=O)NCc1ccco1	D3 ag 34
C=C1C(=O)OC2C=C(CO)C3OC3C3OC3(C)CC(OC(=O)/C(=C/C)COC(C)=O)C12 (stereo not drawn)	D3 antag -81 (no result: D1 antag, D1 agonist, D1 potentiator)
CCCn1nc([N+](=O)[O-])c(C(C#N)c2nc3ccccc3o2)c(Cl)c1=O (stereo not drawn)	D3 antag -61
COc1ccc([C@H]2CC(=O)C=C(c3cccc4c3Oc3ccccc3S4)C2)cc1OC	D3 ag 75.1 (no result: D1 antag)
CCOC(=O)COc1ccc(S(=O)(=O)Nc2ccc3c(c2)OCO3)cc1	D1 agonist 63
COc1cccc2c(SCC(=O)N/N=C/c3ccc(O)c(O)c3)cc(C)nc12	D3 ag 31
CCC(=O)N1CCc2cc(S(=O)(=O)NC(CC(C)C)C(=O)NCCc3ccccc3)ccc21 (stereo not drawn)	none (no result: D3 antag)
Cc1ccc(-n2nc(CO)c(C(=O)NCCc3ccccc3)n2)cc1C	none (no result: D3 antag)
COc1ccc(C(CNC(=O)C(C)(C)Oc2ccc(Cl)cc2)N2CCOCC2)cc1 (stereo not drawn)	D3 antag -75 (no result: D1 antag, D1 agonist, D1 potentiator)
O=C(CN1CCOCC1)c1c[nH]c2ccccc12	none
COc1cccc(NC2=NCCCCC2)c1	none
CC(C)NS(=O)(=O)c1ccc(NC(=S)NC(=O)c2cccc([N+](=O)[O-])c2)cc1	D3 antag -94
CCOC(=O)c1c(-c2ccc(C)cc2)csc1NC(=O)c1cc(=O)c2cc(C)c(C)cc2o1	none (no result: D3 antag)
NS(=O)(=O)c1ccc(NC(=O)C(Sc2ccccc2)c2ccccc2)cc1 (stereo not drawn)	D1 antag -33
COCCN1C(=O)c2ccccc2C(C(=O)NCCN(C)C)C1c1ccc(F)cc1 (stereo not drawn)	D3 antag -63
COC(=O)Cc1c(C)c2ccc3c(c2oc1=O)CN(Cc1ccccc1OC)CO3	none (no result: D3 antag)
O=C(c1ccccc1)N1CCCC(c2nc3c(nnn3Cc3ccccc3)c(=O)[nH]2)C1 (stereo not drawn)	D3 antag inconclusive
O=C(Nc1nc2ccccc2s1)c1cccc(S(=O)(=O)N2CCc3ccccc32)c1	none
COc1ccccc1N1CCN(CC(O)COc2ccc(C)cc2C)CC1 (stereo not drawn)	D3 antag -94
Cc1nc2ncnn2c(C)c1CCC(=O)N1CCN(c2cccc(Cl)c2)CC1	none (no result: D3 antag)
COc1ccc(-c2[nH]ncc2CN2CCC(O)(c3ccc(Cl)cc3)CC2)cc1	D3 antag inconclusive
O=S(=O)(O)c1c(NS(=O)(=O)c2ccccc2)ccc2ccccc12	D1 antag -36 (no result: D3 ag, D3 antag)
Cn1nc(-c2ccccc2)cc1NC(=O)Nc1ccc(F)cc1	D1 antag -44
Cc1ccc(NC(=S)N2CCC(N(C)CC3CCCO3)CC2)cc1 (stereo not drawn)	D1 antag -40
CCc1cccc(C)c1NC(=O)c1cc(C)nc2c1c(C)nn2-c1cccc(Cl)c1C	none (no result: D3 antag)
O=C(c1ccc(N2CCCC2=O)cc1)N1CCN(c2ccccc2Cl)CC1	D1 antag -48.5
CN1CCc2c(sc(/N=C/c3c[nH]c4ccccc34)c2C(N)=O)C1	D3 antag -52
CCN(C(=O)c1ccc2c(c1)N(Cc1cccc(Cl)c1)C(=O)c1ccccc1S2=O)c1ccccc1 (stereo not drawn)	none (no result: D3 antag)
CNCCC=C1c2ccccc2CCc2ccccc21	D3 antag -91, D1 antag -79
O=C(CNC(=O)c1ccccc1)OCc1cccc([N+](=O)[O-])c1	none
OC(COc1ccccc1)CN1CCN(C(c2ccccc2)c2ccccc2)CC1 (stereo not drawn)	D3 antag -95
CN(c1ccc(OCC(=O)OCC(=O)Nc2ccccc2F)cc1)S(=O)(=O)c1cccs1	D1 antag -40.1, D1 agonist 36.3
NNC(=O)c1sccc1OCc1ccc(Cl)cc1Cl	D1 antag -31.9
S=c1[nH]nc(-c2cc(-c3ccccc3)n[nH]2)n1/N=C/c1ccc(Cl)cc1	D3 antag -55.0
CCCCOc1ccc(C(=O)NCCc2sc(-c3cccc(F)c3)nc2C)cc1	none (no result: D3 antag)
CCN(CC(=O)Nc1sc2c(c1C#N)CCC(C)C2)CC(=O)NC1CCS(=O)(=O)C1 (stereo not drawn)	D1 antag -60

Screens deposited in PubChem BioAssay by National Center for Advancing Translational Sciences (NCATS).
